Bioassay records from PubChem.
NALP3 yeast inh: NALP3 inhibition in yeast | Yeast reconstituted NLRP3/ASC/caspase-1, beta-gal luminescence, 24 h | inhibition, % at 10 µM | 330,000 tested, 0.39% active | AID 2825;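 active = inhibition of 50% or more; inactive = inhibition below 50%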
TIM10 inh: growth inhibitors of TIM10 yeast strain; S. cerevisiae TIM10 strain growth, BacTiter-Glo luminescence, 24 h; inhibition, % at 10 µM; 330,000 tested, 1.4% active;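 active = inhibition of 40% or more at the single tested concentration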;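 also: wild-type TIM10 isogenic control strain grown at permissive 25 °C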
SKKanGAS inh: inhibitors of SKKanGAS S. pyogenes growth in kanamycin (SK-promoter or general growth effect). 300,000 tested, 1.3% active. AID 1662. inhibition, % at 7.5 µM. BacTiter-Glo, 6 h;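 active = mean replicate score, as percent of positive control median, at least 50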;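 also: strain carries kanamycin resistance gene driven by streptokinase promoter and grows in 40 µg/ml kanamycin; loss of luminescence reflects streptokinase promoter inhibition or plain growth inhibition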
PfHsp90 yeast 2: growth inhibition of yeast expressing Plasmodium Hsp90; S. cerevisiae expressing PfHsp90, BacTiter-Glo ATP, 48 h; yeast lacking PDR1 and PDR3 efflux regulators; inhibition, % at 9.4 µM; 310,000 tested, 0.32% active;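 active = every replicate shows inhibition above about 80%, whatever the replicate mean, limit read from the data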
tim23-1 inh: inhibits growth of tim23-1 mutant yeast; S. cerevisiae tim23-1 growth, BacTiter-Glo luminescence, 24 h; AID 463212; 330,000 tested, 1.3% active; inhibition, % at 20 µM;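 active = growth inhibition of the mutant yeast at or above 50%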;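 also: temperature-sensitive mutant grown at 25 °C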
tim10-1 inh: tim10-1 yeast growth inhibition | S. cerevisiae tim10-1 ts strain growth, BacTiter-Glo, 24 h | AID 463190 | inhibition, % at 20 µM | 330,000 tested, 2.2% active;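 active = inhibition of at least 40%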;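 also: mutant grown at 25 °C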
NALP3 yeast conf: confirmation of NALP3 inhibitors in yeast | shares compounds with NALP3 yeast inh | yeast expressing human NALP3, luminescence | inhibition, % at 10 µM | 1,300 tested, 81% active | AID 435006; in the data active = inhibition above about 48%
Casp1-ASC yeast: active in yeast caspase-1-ASC counter-screen for NALP3 inhibitors. shares compounds with NALP3 yeast inh. yeast expressing Caspase-1-ASC, luminescence counter screen. inhibition, % at 10 µM. 1,000 tested, 66% active. AID 488784
NALP3 retest: retest-confirmed inhibitor of NALP3 in yeast | 1,000 tested, 53% active | yeast expressing human NALP3, luminescence read-out | shares compounds with NALP3 yeast inh | AID 488794 | inhibition, % at 10 µM
tim10-1 conf: confirmation of tim10-1 mutant yeast growth inhibitors; AID 463213; shares compounds with tim10-1 inh; 7,400 tested, 56% active; inhibition, % at 20 µM; S. cerevisiae tim10-1 ts strain growth, BacTiter-Glo, 24 h;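 active = inhibition of yeast growth at or above a set limit in either of two repeat tests at 20 µM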;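 also: tim10-1 mutant grown at permissive 25 °C to find synthetic lethal compounds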
tim10 confirm: TIM10 yeast growth inhibition, confirmed; shares compounds with TIM10 inh; S. cerevisiae tim10 strain growth, BacTiter-Glo luminescence, 24 h; inhibition, % at 10 µM; 4,600 tested, 63% active; AID 463215;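 active = inhibition of yeast growth at or above a set limit in either of two replicates at 10 µM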; also: this counterscreen used the strain with wild-type TIM10
Numbers stand for hits; – = inactive; · = no result given; ! = not active in a repeat. In the library only some 4.6% were active in any assay of this set; here they are far more common. Rule as the data show it, unless noted: active = inhibition above about 50%; inactive = the rest.

SMILES	NALP3 yeast inh	TIM10 inh	SKKanGAS inh	PfHsp90 yeast 2	tim23-1 inh	tim10-1 inh	NALP3 yeast conf	Casp1-ASC yeast	NALP3 retest	tim10-1 conf	others
O=C(CN(C1CCCCC1)S(=O)(=O)c1ccc(F)cc1)Nc1ccc2c(c1)OCO2	51	–	–	–	–	45	56	–	–	–
NC(=NCCCCCCN=C(N)/N=C(\N)Nc1ccc(Cl)cc1)/N=C(\N)Nc1ccc(Cl)cc1	69	–	103	–	–	66	74	61	52	41!
O=C1C(O)CCN1Cc1ccccc1 (configuration not stated)	·	·	·	–	·	·	·	·	·	·
COc1cccc(-c2ncc3ccccc3c2COC(=O)CCCC(=O)O)c1	–	–	·	·	–	–	·	·	·	·
COc1ccc(OCC(=O)O/N=C(\N)Cc2cccs2)cc1	–	–	–	–	–	–	·	·	·	·
Cc1cccc2nc(CSc3nc4ccccc4o3)cn12	–	–	–	–	–	–	·	·	·	·
CC1=C/C(=N\OS(=O)(=O)c2ccccc2)C(C)=CC1=O	–	87	·	105	–	91	–	·	·	80	tim10 confirm=–
Cc1c(Cl)cccc1NC(=O)C1COc2ccccc2O1 (configuration not stated)	–	–	–	–	–	–	·	·	·	·
CC(Oc1ccc(F)cc1)C(=O)Nc1nc(-c2ccccn2)cs1 (configuration not stated)	55	–	107	–	–	42	73	82	74	–
COCCN1C(=O)C(=O)/C(=C(/O)c2ccc(S(=O)(=O)N3CCCCC3)cc2)C1c1ccc(OC)cc1 (configuration not stated)	–	90.0	–	–	–	–	·	·	·	·	tim10 confirm=–
CCCSc1ccc2nc(-c3ccccc3)cn2c1	51	–	–	–	–	45	61	72	61	–
COc1ccccc1NC(=O)Nc1nc(CC(=O)N2CCN(c3ccccc3)CC2)cs1	–	–	–	–	–	–	·	·	·	·
Cc1cc2c(cc1C)CSC(c1ccccc1O)SC2	59	–	–	–	–	62	64	63	55	35
O=C(OCC(=O)c1c[nH]c2ccccc12)c1ccc([N+](=O)[O-])s1	84	73	–	110	–	40	91	86	92	53	tim10 confirm=84
Cc1ccc(C)c(NC(=S)NCc2ccccc2)c1	–	–	–	–	–	–	·	·	·	·
Fc1ccc(-c2cc(-c3ccccc3)nc(-n3cccn3)n2)cc1	–	58.7	–	–	–	51.0	·	·	·	46.2	tim10 confirm=45.6
COc1ccc(C(=O)NC(=S)NCc2ccccc2)cc1OC	–	–	–	–	–	–	·	·	·	·
NC(=O)C1Cc2ccccc2CN1S(=O)(=O)c1cccs1 (configuration not stated)	–	–	·	–	–	–	·	·	·	·
COc1ccc(/C=C2\SC(N)=NC2=O)cc1	–	–	–	–	–	–	·	·	·	·
CCCOc1ccc(N2C(=O)CC(N(CCOC34CC5CC(CC(C5)C3)C4)C(C)=O)C2=O)cc1 (configuration not stated)	–	–	–	–	–	–	·	·	·	·
CN(C)c1cc2c(c(N(C)C)c1)C(=O)c1ccccc1C2=O	52	–	–	–	–	44	–	51	–	34
Cc1cc(Cl)ccc1OC(C)C(=O)NCCCn1ccnc1 (configuration not stated)	–	–	–	–	–	–	·	·	·	·
C/C(=N\OCC(=O)NC12CC3CC(CC(C3)C1)C2)c1cc2ccccc2o1	–	40.0	–	–	–	45.2	·	·	·	–	tim10 confirm=36.5
Cc1ccc(NC(=O)COc2ccccc2C(=O)Nc2ccccc2)cc1Cl	–	–	–	–	–	–	·	·	·	·
CCOc1ccc(C(=O)OCC(=O)N2CCCC2)cc1	–	–	–	–	–	–	·	·	·	·
SMILES	NALP3 yeast inh	TIM10 inh	SKKanGAS inh	PfHsp90 yeast 2	tim23-1 inh	tim10-1 inh	NALP3 yeast conf	Casp1-ASC yeast	NALP3 retest	tim10-1 conf	others
Cc1ccc2c(c1)sc(=NC(=O)c1cccs1)n2C	58	59	–	–	–	–	–	–	–	·	tim10 confirm=60
Cc1cc(N2CCC(C)CC2)n2nc(C)c(-c3ccccc3)c2n1	–	–	–	–	–	–	·	·	·	·
Cn1cccc1/C=C1\CCC/C(=C\c2cccn2C)C1=O	–	–	–	·	–	50	·	·	·	–
O=C(Nc1nccs1)c1cc2c(s1)-c1ccccc1OC2	54	–	–	–	–	59	67	–	–	–
Cn1cc(/C(Cc2ccccc2)=N\O)c2ccccc21	56	–	–	–	–	–	68	–	–	·
CO/N=C(\Cn1ncc(N2CCCC2)c(Cl)c1=O)c1ccc(Cl)cc1	70	–	–	–	–	–	73	75	60	·
COc1ccc(C(=O)c2no[n+]([O-])c2C(=O)c2ccc(OC)cc2)cc1	70	–	–	·	–	–	80	81	62	·
Cc1ccc(C(=O)N/C(=C\c2ccco2)C(=O)NCCN2CCOCC2)cc1	–	–	–	–	–	–	·	·	·	·
CCCCCCCCCCCCCCCC[N+](C)(C)CC	65	–	101	108	–	79	64	62	68	–
O=C(O)c1ccc(N=Nc2c(O)ccc3ncccc23)cc1	55	–	–	–	–	42	82	54	53	34
CC(NC(=O)C(=O)N/N=C/c1ccccc1)c1ccccc1 (configuration not stated)	–	–	–	–	–	–	·	·	·	·
CN(C)Cc1nc2c(c(=O)[nH]1)C1(CCCCC1)Cc1ccccc1-2	–	44.4	–	–	–	48.9	·	·	·	38.3	tim10 confirm=38.3
CCN(CC)CCn1c(=S)[nH]c2cc(C(=O)NCc3ccccc3Cl)ccc2c1=O	–	–	–	–	–	–	·	·	·	·
COCCCNC(=O)c1ccc2c3c(onc13)-c1ccccc1C2=O	–	43.3	–	–	–	53.3	·	·	·	41.6	tim10 confirm=41.2
COc1ccc(C(=O)CSc2nnc(COc3ccc(C#N)cc3)n2-c2ccccc2)cc1	–	–	–	–	–	–	·	·	·	·
CCn1nc(C)cc1-c1nnc(Sc2ncc([N+](=O)[O-])s2)n1C	–	50.1	51.3	–	–	65.7	·	·	·	72.3	tim10 confirm=55.3
CCOC(=O)C(C)Sc1nc2c(cnn2-c2ccc(F)cc2)c(=O)[nH]1 (configuration not stated)	–	–	–	–	–	–	·	·	·	·
CCOC(=O)c1sc(NC(=O)CC)nc1C	–	–	–	–	–	–	·	·	·	·
O=C(/C=C/c1c(F)cccc1Cl)c1ccc(O)cc1	91	74	–	–	–	–	87	58	–	·	tim10 confirm=62
